Test results from PubChem BioAssay (Tox21).
Inconclusive results are not listed. Activity calls are given as the source filed them. Calls come from the whole dose curve; as a rule, active = well fitted activation curve with a large enough effect in the repeat runs; inconclusive = weak or mixed curves; inactive = no such curve, though single readings can be large or run the other way.

Experiment: qHTS assay to identify small molecule agonists of the estrogen related receptor (ERR) signaling pathway (AID 1224820)
Conditions: ERR reporter cell line, luciferase agonist mode; series mostly up to 46.1 µM; activation: at the top concentration
From the text: National Center for Advancing Translational Sciences [NCATS]
NIH Chemical Genomics Center [NCGC]
U.S. Environmental Protection Agency [EPA]
National Institutes of Environmental Health Sciences [NIEHS]
National Toxicology Program [NTP]
Estrogen related receptors (ERRs), the first orphan nuclear receptors discovered, play an important role in the control of cellular energy metabolism. ERRs are required for high-energy production in response to the environmental challenges. ERR-alpha was also identified as an adverse marker for breast cancer progression; ERR-alpha-positive tumors have a poor prognosis. To screen and to identify environmental compounds that perturb the ERR signaling pathways could provide valuable information for potential therapeutic or preventive measures in the treatment of metabolic disease. For identifying ERR agonists, ERR cell line (provided by NTP) has been used to screen LOPAC library.
The ERR cells were dispensed at 2,000 cells/5 ul/well in 1536-well white plates using a Multidrop dispenser. After the assay plates were incubated at a 37 C/5% CO2 incubator for 6 hours, 23 nL of compounds dissolved in DMSO, positive and negative controls or DMSO only was transferred to the assay plate by a pin tool. The plates were incubated at 37 C for 18 hours. 4 ul/well of One-Glo reagent was added into the assay plates using a Flying Reagent Dispenser. After 30 min incubation at room temperature, the luminescence intensity in the plates was measured using a ViewLux plate reader.
% is set by controls: 0 for no effect and ±100 for the full control effect; potency is the fitted concentration of half-maximal effect.

Structure (SMILES)	activation	Potency
CCc1ccc(/C=C2/SC(=S)NC2=O)cc1	-5.77% (inactive)	
CN(C)C(=O)/N=N/C(=O)N(C)C	11.3% (inactive)	
O=C(c1cc(O)c(O)c([N+](=O)[O-])c1)c1ccccc1F	-64.4% (inactive)	
COC(=O)C1=C(C)NC(C)=C(C(=O)OC)C1c1cccc(NC(=O)NCCCN2CCC(c3cccc(OC)c3)CC2)c1	-92.4% (inactive)	
COCCOc1cc2nc[nH]c(=O)c2cc1OCCOC	9.64% (inactive)	
C#C[C@]1(O)CC[C@H]2[C@@H]3CCC4=Cc5oncc5CC4(C)[C@H]3CCC21C (stereo not given in full)	-90.6% (inactive)	
CC1CN(S(=O)(=O)c2cccc3cnccc23)CCN1 (stereo not given)	5.08% (inactive)	
CN1CCN(CCCN2c3ccccc3Sc3ccc(C(F)(F)F)cc32)CC1	-28.6% (inactive)	
COc1ccc(CCN(C)CCc2ccc(OC)c(OC)c2)cc1OC	-20.2% (inactive)	
O=C1C(SCCO)=C(SCCO)C(=O)c2ccccc21	-102% (inactive)	
N[C@@H](Cc1ccc(O)c(O)c1)C(=O)O	29.6% (inactive)	
CC1(C)C(=O)N(CCN2CCC(C(=O)c3ccc(F)cc3)CC2)c2ccccc21	-83.7% (inactive)	
O=c1[nH]ccc2c(O)cccc12	-0.477% (inactive)	
CN1CCc2cc(NC(=O)Nc3cccnc3)ccc21		9.08 µM (active)
CC(=O)O[C@H]1C[C@@H]2CC[C@@H]3[C@H](CC[C@@]4(C)[C@H]3C[C@H]([N+]3(C)CCCCC3)[C@@H]4OC(C)=O)[C@@]2(C)C[C@@H]1[N+]1(C)CCCCC1	9.33% (inactive)	
Cc1cccc(C(=O)NCN2CCN(c3ccccc3C#N)CC2)c1	-5.27% (inactive)	
CC(N)(Cc1ccc(O)cc1)C(=O)O (stereo not given)	-3.65% (inactive)	
O=C(O)CCC/C=C\C[C@@H]1[C@@H](/C=C/[C@H](O)C2Cc3ccccc3C2)[C@@H](F)C[C@@H]1O	-0.755% (inactive)	
C[C@H]1CC2C3CCC4=CC(=O)C=C[C@]4(C)[C@@]3(Cl)[C@@H](O)C[C@]2(C)[C@@]1(O)C(=O)CO (stereo not given in full)	-6.84% (inactive)	
COC(=O)C1=C(C)NC(C)=C([N+](=O)[O-])C1c1ccccc1C(F)(F)F (stereo not given)	-33.2% (inactive)	

Structure (SMILES)	activation	Potency
Cn1c(=O)c2[nH]c(-c3ccccc3)nc2n(C)c1=O	8.1% (inactive)	
NCCCCN=C(N)N	2.86% (inactive)	
COc1cc(CNC(=O)CCCCCCC(C)C)ccc1O	24.6% (inactive)	
CC(=O)/C(C)=N/O	4.6% (inactive)	
CCc1ccc2c(-c3cccc(Cl)c3)nc(=O)n(CC)c2n1	-45.6% (inactive)	
NS(=O)(=O)c1ccc(-n2nc(C(F)(F)F)cc2-c2ccc(Cl)cc2)cc1	-31.7% (inactive)	
CC(C)C[C@H](NC(=O)[C@@H](O)[C@H](N)Cc1ccccc1)C(=O)O	-37.4% (inactive)	
CCN(CC)CCCCCCCCOC(=O)c1cc(OC)c(OC)c(OC)c1	-39.2% (inactive)	
CNc1ncnc2c1ncn2[C@H]1C[C@H](OP(=O)(O)O)[C@@H](COP(=O)(O)O)O1	6.9% (inactive)	
O=c1cc(-c2ccccc2F)[nH]c2cc3c(cc12)OCO3	13.7% (inactive)	
NC(N)=NC(N)=Nc1cccc(Cl)c1	-11.5% (inactive)	
O=C1NC(=O)/C(=C/c2ccc(-c3ccc(F)cc3O)o2)S1	-16.6% (inactive)	
N[C@@H](Cc1ccc(F)cc1)C(=O)O	7.2% (inactive)	
Cn1cc(C2=C(c3ccc(Cl)cc3Cl)C(=O)NC2=O)c2ccccc21	-53.7% (inactive)	
CC(N)=NCCCC[C@@H](N)C(=O)O	4.95% (inactive)	
CN[C@H](CC(=O)O)C(=O)O	16% (inactive)	
NC/C=C\C(=O)O	1.37% (inactive)	
CC(=O)NNC(=O)N1Cc2ccccc2Oc2ccc(Cl)cc21	-3.99% (inactive)	
CCCCCCC/C=C\CCCCCCCCC(=O)O	2.32% (inactive)	
C[N+]1(CCCCC[N+]2(C)CCCC2)CCCC1	23.1% (inactive)	
